A selection: hits, their analogues and other compounds. The true share with any hit is near 2.4%.
ELG1 DNA repair: qHTS screen for small molecules that inhibit ELG1-dependent DNA repair in human embryonic kidney (HEK293T) cells expressing luciferase-tagged ELG1; HEK293T ELG1-luciferase reporter, luminescence, 16 h; DNA damage induced by 5-fluorouridine; AID 504467, 2011; 2.3% of 330,000 active; Potency, µM (titrated, usually from 46.1 µM), hits mostly inhibitors; note: nearly all actives have a fitted effect of over 55% in size
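Step one: seed 2,000 cells per well. Step two: pin-transfer compound or DMSO alongside 5-fluorouridine. Step three: incubate 16 hr, 37 °C, 5% CO2. Step four: add ONE-Glo, wait 30 min, read luminescence.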
Rango complex inh: qHTS Assay for Inhibitors of Rango (Ran-regulated importin-beta cargo) - Importin beta complex formation; Rango CFP/YFP FRET sensor + importin beta, 45 min; Potency, µM (top dose mostly 92.2 µM); 0.031% of 340,000 active; AID 540263, 2011; calls by dose curve; note: nearly all actives have a fitted effect of over 15% in size
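FRET biosensor Rango (snurportin 1 IBB between N-terminal EYFP and C-terminal Cerulean), 50 nM in PBS/1 mM DTT/0.02% Tween-20/0.1% BSA, preincubated 5 min RT with compound; 0.125 microM importin beta added, 45 min RT, CFP/YFP FRET ratio read.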
Tb PGK inh: qHTS Assay to Find Inhibitors of Phosphoglycerate Kinase; Potency, µM (series often up to 57.5 µM), most hits filed as inhibitors; Phosphoglycerate kinase, glycosomal (Trypanosoma brucei brucei), P07378; AID 602233, 2012; PGK/GAPDH coupled, Kinase-Glo luminescence, 60 min; 0.043% of 380,000 active; note: nearly all actives have a fitted effect of over 60% in size
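Recombinant glycosomal PGK reaction used 1,3-bisphosphoglycerate generated in-well by GAPDH (100nM final) in 100mM TEA pH 7.6, 5mM MgCl2, 0.01% Tween-20. After 60 minutes at room temperature, ATP was read by Kinase-Glo Plus luminescence end-point.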
Rango dissoc inh: qHTS Assay for Inhibitors of RanGTP induced Rango (Ran-regulated importin-beta cargo) - Importin beta complex dissociation. Biochemical FRET Rango-importin beta, RanGTP-induced dissociation. 0.071% of 340,000 active. Potency, µM (highest dose often 46.1 µM). Snurportin-1 (Homo sapiens) + GTP-binding nuclear protein Ran (Homo sapiens) + Importin …. AID 540253, 2011; calls by dose curve; note: nearly all actives have a fitted effect of over 45% in size
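Compounds preincubate 5 min with complex of recombinant Rango and importin beta in PBS with 1 mM DTT. Ran (0.6 uM) loaded with 2 mM GTP plus 0.2 uM RCC1 starts dissociation; FRET is recorded 45 min later.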
PKM2 act: qHTS Assay for Activators of Human Muscle isoform 2 Pyruvate Kinase; Potency, µM (series often up to 57.5 µM), most hits filed as activators; Pyruvate kinase PKM (Homo sapiens), P14618; AID 1631, 2009; 0.34% of 260,000 active; purified PKM2, Kinase-Glo ATP luminescence, activation; response scale: 0% is enzyme alone, no compound; note: nearly all actives have a fitted effect of over 55% in size
Target sequence (P14618 whole entry, looked up, canonical isoform): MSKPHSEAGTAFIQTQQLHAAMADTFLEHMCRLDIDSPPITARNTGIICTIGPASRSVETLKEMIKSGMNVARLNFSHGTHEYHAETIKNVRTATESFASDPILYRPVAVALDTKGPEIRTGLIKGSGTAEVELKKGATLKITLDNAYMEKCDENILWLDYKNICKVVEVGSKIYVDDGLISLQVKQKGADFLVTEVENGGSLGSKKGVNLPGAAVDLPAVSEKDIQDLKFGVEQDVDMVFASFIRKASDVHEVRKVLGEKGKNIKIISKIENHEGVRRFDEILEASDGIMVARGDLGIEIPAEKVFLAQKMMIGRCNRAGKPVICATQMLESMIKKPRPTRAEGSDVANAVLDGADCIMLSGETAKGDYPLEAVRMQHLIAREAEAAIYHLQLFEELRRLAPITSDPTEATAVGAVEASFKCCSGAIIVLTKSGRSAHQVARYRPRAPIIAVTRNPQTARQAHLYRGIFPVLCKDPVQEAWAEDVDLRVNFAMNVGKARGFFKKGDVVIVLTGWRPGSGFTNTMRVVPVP
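Purified hPK-M2 (>95% pure) converted ADP (0.1 mM final) to ATP with 0.5 mM PEP in 50 mM imidazole pH7.2, KCl, MgCl2, Tween 20, BSA; 1 h at room temperature. ATP detected by Kinase-Glo luminescence.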
Tb PFK inh: qHTS Assay to Find Inhibitors of T. brucei phosphofructokinase. AID 485367, 2010. 0.17% of 330,000 active. T. brucei PFK, ADP-Glo luminescence. Potency, µM (top dose mostly 57.5 µM), most hits filed as inhibitors; note: nearly all actives have a fitted effect of over 60% in size
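PFK 1.25 nM, F6P 0.5 mM, ATP 0.1 mM, 0.1 M TEA pH 8.0, 5 mM MgCl2, 0.01% Tween20, 0.1% BSA; 45 min RT. ADP-Glo readout. qHTS titration up to 57 uM; curves fitted, compounds curve-classed.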
Numbers stand for hits; 0 = inactive; ? = inconclusive; - = no result shown. Unless noted, calls come from the whole dose curve; as a rule, active = well fitted curve in the direction sought with a large enough effect; inconclusive = small, poorly fitted or top-dose-only effect, or another doubt; inactive = no such curve, though single readings can be large; an effect the other way counts as inactive or inconclusive.

SMILES	ELG1 DNA repair	Rango complex inh	Tb PGK inh	Rango dissoc inh	PKM2 act	Tb PFK inh
CCCn1nc(C(=O)NNC(=O)c2cc(S(=O)(=O)NC)ccc2Br)c2ccccc2c1=O	8.2µM	0	0	0	-	0
Cc1sc(NC(=O)c2ccco2)nc1-c1ccc2c(c1)CC(C)N2C(=O)C1CC1 (stereo not given)	14.6µM	0	0	0	0	0
CC(C)CC(=O)OC1C(N2CCOCC2)c2c(ccc(/C=C/C(=O)N3CCOCC3)c2O)OC1(C)C (stereo not given)	16µM	?	0	?	0	0
O=Cc1cn(CC(=O)Nc2ccccc2)c2ccccc12	0	0	0	0	0	0
CCOc1ccc(Nc2nc(N)nc(CN3CCN(c4ccccc4F)CC3)n2)cc1	16.4µM	0	0	0	0	0
O=S(=O)(c1ccccc1F)N1CCN(c2nc3ccccc3s2)CC1	?	0	0	0	0	0
COc1ccc(C(=O)NCc2cc(C)nc3ccccc23)cc1	?	0	0	0	0	0
O=c1oc2ccc(Cl)cc2nc1/C=C(\O)c1ccco1	?	0	0	0	0	0
CC(=O)N(Cc1ccccc1)c1c(N)nc(N)[nH]c1=O	-	0	0	0	-	-
COc1ccc(-c2ccc(-c3noc(-c4ccccc4OC)n3)c(OC)n2)cc1	0	?	0	?	0	0
Cc1ccc(NC(=O)C2(c3cccs3)CCOCC2)cc1Cl	-	-	0	-	-	-
CC(C)c1c(C#N)c(N)nc(SCC(=O)c2cc3ccccc3oc2=O)c1C#N	0	?	0	0	0	0
Cn1c(N=Nc2ccccc2)nc2ccccc21	?	0	?	0	0	12µM
Cc1nnc(SCC(=O)Nc2sccc2C#N)s1	0	?	0	0	0	0
Cc1noc(C)c1NC(=O)Nc1ccc2c(c1)C(=O)N([C@H](C)CO)C[C@H](C)[C@@H](CN(C)S(=O)(=O)c1cccs1)O2	?	0	0	0	-	0
Cc1ccc(-c2cn(-c3cccc(Cl)c3)c(S(=O)(=O)CC(=O)Nc3ccccc3F)n2)cc1	-	-	0	-	-	-
Cc1cccc(C)c1NC(=O)CN(C)CC(=O)Nc1ccccc1Oc1ccccc1	11.6µM	0	0	0	0	0
COc1ccc(CN2CCCC(C(=O)Nc3cccc(-n4cccn4)c3)C2)c(F)c1 (stereo not given)	16µM	0	0	0	0	0
O=C1CN(C(=O)c2cccc(Br)c2)C(c2ccccc2)c2cc(Cl)ccc2N1 (stereo not given)	-	-	0	-	-	-
CC(C)c1cc(-c2nc(-c3ccccc3)no2)n[nH]1	-	-	0	-	-	-
COc1ccc(N(CC(=O)Nc2nc3ccc(C)cc3s2)S(=O)(=O)c2c(C)nn(C)c2C)cc1	18.4µM	0	0	0	0	0
COc1cccc(CN2CCN(c3ccc(F)cc3)C2=O)c1	0	0	0	0	28µM	0
CCCN(Cc1ccccc1)C(=S)Nc1ccc(SC(F)F)cc1	23.1µM	?	0	0	0	0
CCOc1ccc(-c2nnc3ccc(SCC(=O)Nc4nc5ccccc5s4)nn23)cc1	7.31µM	0	0	0	0	0
COc1ccc(-c2cc(N)n(S(=O)(=O)c3ccc(F)cc3)n2)cc1OC	5.8µM	0	0	0	0	0
SMILES	ELG1 DNA repair	Rango complex inh	Tb PGK inh	Rango dissoc inh	PKM2 act	Tb PFK inh
Cc1ccc2nc(Cl)c3cc(C(=O)NC4CCC(C)CC4)sc3c2c1 (stereo not given)	-	-	0	-	-	-
c1csc(C2=Nn3c(nnc3-c3ccncc3)SC2)c1	1.12µM	0	0	0	0	0
CC1C(=O)N(Cc2cccc(F)c2)c2ccccc2N1C(=O)c1ccccc1 (stereo not given)	23µM	0	0	0	-	0
COCCN(CCOC)c1nc(-c2ccc(Cl)cc2)nc2ccccc12	?	0	0	0	0	0
CCOC(=O)c1c(NC(=O)CN2C(=O)NC(C)(c3ccc(Cl)cc3)C2=O)sc(C(=O)NC)c1C (stereo not given)	18µM	0	0	0	0	0
CC(=O)NC(c1ccco1)c1cc(Cl)c2ccc(N(C)C)nc2c1O (stereo not given)	-	-	-	-	-	0
CCOC(=O)N1CCN(C(=O)c2ccc3nc(SCc4ccc(F)cc4)n(C)c3c2)CC1	13µM	0	0	0	0	0
CC1CC(C)CN(CCCNC(=O)c2ccc3c(c2)ncn3C2CCCC2)C1 (stereo not given)	0	0	0	0	0	0
O=C1CCCC2=C1CC(C(=O)OCc1ccccc1)C(=O)N2Cc1ccccc1 (stereo not given)	-	0	0	0	-	-
CCc1ccc(S(=O)(=O)/N=C2\C=C(Nc3ccc(C(=O)O)cc3)C(=O)c3ccccc32)cc1	4.6µM	0	0	0	-	0
CCCN1CCc2c(sc(NC(=O)CCS(=O)(=O)c3ccccc3)c2C(N)=O)C1	0	?	0	?	0	0
COc1ccc(NC(=O)CSc2nnc3ccc(-c4ccncc4)nn23)cc1	8.2µM	0	0	0	-	0
O=C1c2ccccc2C(=O)N1CCc1nc2ccccc2c(=O)n1Cc1ccco1	21µM	0	0	0	0	0
O=C(NNc1c2ccccc2nc2ccccc12)c1cccc(O)c1	15µM	?	0	?	0	0
CC1CCN(C(=O)c2ccc(S(=O)(=O)Cc3ccccc3F)c([N+](=O)[O-])c2)CC1	21µM	0	0	0	0	0
CN1CCN(Cc2nc(N)nc(Nc3ccc4c(c3)OCCO4)n2)CC1	?	0	0	0	0	0
Cc1cc(=O)oc2c(CN3CCCC3)c(O)c(Cl)cc12	0	?	0	15µM	-	0
Cc1ccc(N/C(N)=N/c2nc(C)cc(N3CCCCC3)n2)c(C)c1	16µM	0	0	0	0	0
N=c1ccn(Cc2ccc(Cl)cc2Cl)cc1	8.2µM	0	0	0	0	0

Bioassay records (PubChem)
